From the supplement of paper PMC11060735
Where a name gives a salt, the structure may show the parent alone. The campaign covered roughly 1,800 compounds. About 50 (3%) showed activity. Many of the other results were omitted from the sample, so actives are more common in it than they were. Values without a mark were called inactive.

system: mouse p16Ink4a+/- lung fibroblasts (INKBRITE, bleomycin-injured); assay: percentage of GFP+ (p16Ink4a+) fibroblasts among all cells in well; higher = less depletion of p16Ink4a+ cells, active = 20 or less; settings: 1 µM; 3 days

How did the “percentage of GFP+” value turn out when COc1ccc([C@@H]2CC(=O)c3c(O)cc(O)cc3O2)cc1O [Hesperetin] was run?
The value was 47.8%.

CCCc1cc(C)nc(O)c1CNC(=O)c1cc(-c2ccc(N3CCN(C(C)C)CC3)nc2)cc2c1cnn2C(C)C was tested. Which “percentage of GFP+” value did it give?
Its value is 39.6%.

Which “percentage of GFP+” value does the source give for COc1cccc2c1C(=O)c1c(O)c3c(c(O)c1C2=O)C[C@@](O)(C(C)=O)C[C@@H]3O[C@H]1C[C@H](N)[C@H](O)[C@H](C)O1 [Daunorubicin] here?
Its value is 24.3%.

Cn1c(=O)n(-c2ccc(C(C)(C)C#N)cc2)c2c3cc(-c4cnc5ccccc5c4)ccc3ncc21 [Dactolisib] was tested. Which “percentage of GFP+” value did it give?
Its value is 36%.

Which “percentage of GFP+” value does the source give for CN1c2cc(O)c(N=NC(N)=O)cc2CC1S(=O)(=O)O (stereo unspecified) [Carbazochrome sodium sulfonate] here?
Its value is 43%.

How did the “percentage of GFP+” value turn out when CC(C)c1c(C(=O)Nc2ccccc2)c(-c2ccccc2)c(-c2ccc(F)cc2)n1CC[C@@H](O)C[C@@H](O)CC(=O)O [Atorvastatin] was run?
Its value is 41.6%.

With O=C(/C=C/c1ccccc1)NC(NC(=S)Nc1ccc(Cl)cc1)C(Cl)(Cl)Cl (stereo unspecified) as the molecule, how does the “percentage of GFP+” value read?
Its value is 58.3%.

For C=CC1=C(C(=O)O)N2C(=O)[C@@H](NC(=O)/C(=N\O)c3csc(N)n3)[C@H]2SC1 [Cefdinir], which “percentage of GFP+” value is on record?
The value was 49.9%.

O=C(/C=C\n1cnc(-c2cc(C(F)(F)F)cc(C(F)(F)F)c2)n1)NNc1cnccn1 [Selinexor (KPT-330)] was tested. Which “percentage of GFP+” value did it give?
Its value is 14.7% (active).

O=C(O)C[C@H](O)C[C@H](O)/C=C/c1c(C2CC2)nc2ccccc2c1-c1ccc(F)cc1 [Pitavastatin Calcium] was tested. Which “percentage of GFP+” value did it give?
The value was 22.1%.

CN1CC[C@@H](c2c(O)cc(O)c3c(=O)cc(-c4ccccc4Cl)oc23)[C@@H]1CO was tested. Which “percentage of GFP+” value did it give?
Its value is 20.2%.

With CC(C)(C)c1cc(/C=C(\C#N)C(N)=S)cc(C(C)(C)C)c1O [Tyrphostin] as the molecule, how does the “percentage of GFP+” value read?
The value was 50.3%.

With COc1cc2nccc(Oc3ccc(NC(=O)C4(C(=O)Nc5ccc(F)cc5)CC4)cc3)c2cc1OC [Cabozantinib] as the molecule, how does the “percentage of GFP+” value read?
Its value is 29.6%.

CCCCCCCCCCCC1=C(O)C(O)=CC(=O)C1=O [Embelin] was tested. Which “percentage of GFP+” value did it give?
The value was 51.4%.

How did the “percentage of GFP+” value turn out when CCn1cc(C(=O)O)c(=O)c2cc(F)c(N3CCNC(C)C3)c(F)c21 (stereo unspecified) [Lomefloxacin] was run?
The value was 44%.

With Cc1c(CN2CCN(C(=O)[C@H](C)O)CC2)sc2c(N3CCOCC3)nc(-c3cnc(N)nc3)nc12 as the molecule, how does the “percentage of GFP+” value read?
Its value is 34.5%.

How did the “percentage of GFP+” value turn out when CC(/C=C/C(=O)NO)=C\[C@@H](C)C(=O)c1ccc(N(C)C)cc1 [Trichostatin A] was run?
Its value is 10.8% (active).

With N#Cc1ccc2[nH]c(O)c(-c3ccc(CN4CCOCC4)cn3)c2c1 as the molecule, how does the “percentage of GFP+” value read?
Its value is 40.8%.

With Cc1ccc(NC(=O)c2ccc(CN3CCN(C)CC3)cc2)cc1Nc1nc(-c2cccnc2)cs1 [Masitinib] as the molecule, how does the “percentage of GFP+” value read?
Its value is 30.8%.

Which “percentage of GFP+” value does the source give for COc1ccccc1N1CCN(CCN2C(=O)CC3(CCCC3)CC2=O)CC1 [Bmy 7378 Dihydrochloride] here?
The value was 43.4%.

With N[C@@H](CC(=O)N1CCn2c(nnc2C(F)(F)F)C1)Cc1cc(F)c(F)cc1F [Sitagliptin] as the molecule, how does the “percentage of GFP+” value read?
The value was 44.6%.

For Nc1ccn([C@@H]2O[C@H](CO)[C@@H](O)[C@H]2O)c(=O)n1 [Cytidine], which “percentage of GFP+” value is on record?
The value was 48.9%.

With O=C(O)c1cc(-c2ccccc2)nc2ccccc12 [Cinchophen] as the molecule, how does the “percentage of GFP+” value read?
Its value is 46.7%.

For COc1c(C)cnc(Cn2cnc3c(Cl)nc(N)nc32)c1C, which “percentage of GFP+” value is on record?
Its value is 7.81% (active).

How did the “percentage of GFP+” value turn out when Cc1ccc(C(=O)Nc2ccc(CN3CCN(C)CC3)c(C(F)(F)F)c2)cc1C#Cc1cnc2[nH]ncc2c1 [Olverembatinib] was run?
The value was 17.2% (active).

For CCCCCOC(=O)Nc1nc(=O)n([C@@H]2O[C@H](C)[C@@H](O)[C@H]2O)cc1F [Capecitabine], which “percentage of GFP+” value is on record?
The value was 40.5%.

For C=CCc1cc(OC)c(O)c(C(=O)NCCO)c1 [Alibendol], which “percentage of GFP+” value is on record?
The value was 42.5%.

CO/N=C(/C(=O)N[C@H]1C(=O)N2C(C(=O)O)=C(Cn3ccc(=N)n3CCO)CS[C@H]12)c1csc(N)n1 [Cefoselis Sulfate] was tested. Which “percentage of GFP+” value did it give?
The value was 17.3% (active).

Which “percentage of GFP+” value does the source give for O=C1CCc2cc(OCCCCc3nnnn3C3CCCCC3)ccc2N1 [Cilostazol] here?
The value was 45.1%.

N=C(N)N/N=C/c1c(Cl)cccc1Cl [Guanabenz] was tested. Which “percentage of GFP+” value did it give?
The value was 49.3%.

With CCCN1CCCC[C@H]1C(=O)Nc1c(C)cccc1C [Ropivacaine, Ropivacaine Hydrochloride] as the molecule, how does the “percentage of GFP+” value read?
Its value is 46%.

For Cc1cccc(C)c1OCC(C)N (stereo unspecified) [Mexiletine], which “percentage of GFP+” value is on record?
The value was 46%.

How did the “percentage of GFP+” value turn out when COc1ccc(NS(=O)(=O)c2sc3ccc(Cl)cc3c2C)cc1N1CCNCC1 was run?
Its value is 59.1%.

For CC(C)C[C@H](NC(=O)[C@H](Cc1ccccc1)NC(=O)c1cnccn1)B(O)O [Bortezomib], which “percentage of GFP+” value is on record?
The value was 5.29% (active).

With CCN(c1cc(-c2ccc(CN3CCOCC3)cc2)cc(C(=O)NCc2c(C)cc(C)nc2O)c1C)C1CCOCC1 as the molecule, how does the “percentage of GFP+” value read?
Its value is 54.5%.

With O=C(NC1CCOCC1)c1ccc(-c2cc(-c3c[nH]nc3-c3ccccn3)ccn2)cc1 as the molecule, how does the “percentage of GFP+” value read?
Its value is 40.4%.

For Cn1c(=O)c2nc[nH]c2n(C)c1=O [Aminophylline, Theophylline], which “percentage of GFP+” value is on record?
Its value is 44.7%.

OCC(O)CN1CCN(c2ccccc2)CC1 (stereo unspecified) [Dropropizine] was tested. Which “percentage of GFP+” value did it give?
Its value is 51.5%.

How did the “percentage of GFP+” value turn out when Cc1nc(O)c(C#N)cc1-c1ccncc1 [Milrinone] was run?
Its value is 37.8%.

How did the “percentage of GFP+” value turn out when O=C(Cc1ccc(-c2ccc(OCCN3CCOCC3)cc2)cn1)NCc1ccccc1 was run?
Its value is 30.9%.

How did the “percentage of GFP+” value turn out when Cc1ccc(C(=O)Nc2ccc(CN3CCN(C)CC3)c(C(F)(F)F)c2)cc1C#Cc1cnc2cccnn12 [Ponatinib] was run?
Its value is 31.2%.
